The record followed here is the supplement of paper PMC10981050.

“And” between values parts separate entries of the source, which are not always exact repeats. Equal entries are not always repeated.

What all share (test): cell viability relative to vehicle control; higher = less cytotoxic
In one assay the test system is K562. Conditions: 10 µM; SRSF2 genotype: SRSF2 wt/wt. A digest of the protocol:
(§1)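 Mutant clones made by CRISPR editing and their isogenic wild-type counterparts, from four leukaemia lines, were exposed to a single 10 µM dose of each library compound for 48 h. The supernatant was then removed and CellTiter-Glo luminescence was read. Viability was reported as percent of the on-plate vehicle control.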

Another assay relates to MARIMO. Conditions: 10 µM. The method in brief:
as §1

The subject of the next assay is MOLM14. Conditions: 10 µM. The method in brief:
as §1

A further assay concerns OCI-AML2. To be noted: 10 µM. The method in brief: as §1

One may read the cell viability as a read-out of living cells in per cent, often relative to untreated cells. For `CC=C(C)C(=O)OC1C(OC(C)=O)C2(CO)C(O)CC3(C)C(=CCC4C5(C)CCC(OC6OC(C(=O)O)C(OC7OC(CO)C(O)C(O)C7O)C(O)C6OC6OC(CO)C(O)C(O)C6O)C(C)(CO)C5CCC43C)C2CC1(C)C` (centres undefined) [Escin], the cell viability with K562 amounted to 48.9%; in the assay on MARIMO (SRSF2 genotype: SRSF2 P95H/wt), 90.1%; in the assay with MARIMO (SRSF2 genotype: SRSF2 wt/wt) it was 90.1%; in the assay with MOLM14 (SRSF2 genotype: SRSF2 P95H/wt) it was 53.3%; with MOLM14 (SRSF2 genotype: SRSF2 wt/wt), 67.9%; in the assay with OCI-AML2 (SRSF2 genotype: P95H/wt) it was 23.9%. Also, in the assay with OCI-AML2 (SRSF2 genotype: wt/wt), the cell viability is 31.4%.
On to `COc1ccc(N2C(=O)/C(=C\c3ccc([N+](=O)[O-])s3)SC2=S)cc1`, for which the cell viability in the assay with K562 was determined as 66.2%; in the assay with MARIMO (SRSF2 genotype: SRSF2 P95H/wt), 71.8%; in the assay on MARIMO (SRSF2 genotype: SRSF2 wt/wt), 52.8%; with MOLM14 (SRSF2 genotype: SRSF2 P95H/wt) it was 36.7%; in the assay with MOLM14 (SRSF2 genotype: SRSF2 wt/wt), 58.2%; with OCI-AML2 (SRSF2 genotype: P95H/wt), 0.66%. In the assay with OCI-AML2 (SRSF2 genotype: wt/wt), the cell viability was 5.17%.
On to `COc1ccc(F)c(F)c1C(=O)c1cnc(NC2CCN(S(C)(=O)=O)CC2)nc1N`, for which the cell viability with K562 is 54.3%; in the assay on MARIMO (SRSF2 genotype: SRSF2 P95H/wt), 11.3%; in the assay on MARIMO (SRSF2 genotype: SRSF2 wt/wt), 12.1%; in the assay with MOLM14 (SRSF2 genotype: SRSF2 P95H/wt), 1.28%; in the assay with MOLM14 (SRSF2 genotype: SRSF2 wt/wt) it was 0.27%; with OCI-AML2 (SRSF2 genotype: P95H/wt), 3.74%. For the same molecule, in the assay on OCI-AML2 (SRSF2 genotype: wt/wt), the cell viability worked out at 15.6%.
`Cn1cc(-c2ccc(F)c(C(F)(F)F)c2)nc1C1CCN(c2ncnc3[nH]ncc23)CC1`: the cell viability with K562 was 86% and 80.8%; with MARIMO (SRSF2 genotype: SRSF2 P95H/wt), 88.3% and 83.6%; in the assay with MARIMO (SRSF2 genotype: SRSF2 wt/wt), 96.6% and 99.4%; in the assay with MOLM14 (SRSF2 genotype: SRSF2 P95H/wt), 92.3% and 80.4%; in the assay on MOLM14 (SRSF2 genotype: SRSF2 wt/wt), 95.3% and 97.3%; in the assay with OCI-AML2 (SRSF2 genotype: P95H/wt) it was 85.9% and 77.1%. Also, in the assay with OCI-AML2 (SRSF2 genotype: wt/wt), the cell viability was 92.6% and 79.5%.
Regarding `COc1cc([C@@H]2c3cc4c(cc3[C@@H](O[C@@H]3O[C@@H]5CO[C@@H](C)O[C@H]5[C@H](O)[C@H]3O)[C@H]3COC(=O)[C@H]23)OCO4)cc(OC)c1O` [Etoposide (VP-16)], the cell viability with K562 was 82%; in the assay with MARIMO (SRSF2 genotype: SRSF2 P95H/wt) it was 7.2%; in the assay on MARIMO (SRSF2 genotype: SRSF2 wt/wt), 6.84%; with MOLM14 (SRSF2 genotype: SRSF2 P95H/wt), 15.3%; in the assay on MOLM14 (SRSF2 genotype: SRSF2 wt/wt) it was 4.31%; in the assay with OCI-AML2 (SRSF2 genotype: P95H/wt), 13%. Further, in the assay on OCI-AML2 (SRSF2 genotype: wt/wt), the cell viability is 14.8%.
Turning to `COc1cc(O)cc(O)c1C(=O)C=Cc1ccccc1` [Cardamonin], the cell viability in the assay with K562 worked out at 77.8%; with MARIMO (SRSF2 genotype: SRSF2 P95H/wt), 54.5%; with MARIMO (SRSF2 genotype: SRSF2 wt/wt), 70.9%; with MOLM14 (SRSF2 genotype: SRSF2 P95H/wt), 33.1%; in the assay with MOLM14 (SRSF2 genotype: SRSF2 wt/wt), 74.1%; in the assay on OCI-AML2 (SRSF2 genotype: P95H/wt), 52.6%. Moreover, the cell viability in the assay with OCI-AML2 (SRSF2 genotype: wt/wt) was 51.2%.
As for `C[C@H](CS)C(=O)N1CCC[C@H]1C(=O)O` [Captopril (Capoten)], the cell viability in the assay with MARIMO (SRSF2 genotype: SRSF2 P95H/wt) turned out to be 103%; with MARIMO (SRSF2 genotype: SRSF2 wt/wt) it was 106%; with MOLM14 (SRSF2 genotype: SRSF2 P95H/wt), 102%; with MOLM14 (SRSF2 genotype: SRSF2 wt/wt), 102%; with OCI-AML2 (SRSF2 genotype: P95H/wt) it was 97.7%; in the assay with OCI-AML2 (SRSF2 genotype: wt/wt), 97.8%.
Regarding `CCOc1ccn(-c2ccc(F)cc2)c(=O)c1C(=O)Nc1ccc(Oc2ccnc(N)c2Cl)c(F)c1`, the cell viability worked out at 42% in the assay on K562; 69.1% with MARIMO (SRSF2 genotype: SRSF2 P95H/wt); 82.8% in the assay on MARIMO (SRSF2 genotype: SRSF2 wt/wt); 11.3% with MOLM14 (SRSF2 genotype: SRSF2 P95H/wt); 6.04% in the assay with MOLM14 (SRSF2 genotype: SRSF2 wt/wt); 20.9% in the assay with OCI-AML2 (SRSF2 genotype: P95H/wt). For the same molecule, the cell viability in the assay on OCI-AML2 (SRSF2 genotype: wt/wt) is 28.1%.
Turning to `Cc1cc(N2C[C@@H](C)N[C@@H](C)C2)ncc1-c1ccc(-c2nc3c(ccn3C)c(=O)[nH]2)cc1`, the cell viability came out at 59% with K562; 79.6% with MARIMO (SRSF2 genotype: SRSF2 P95H/wt); 76.4% in the assay with MARIMO (SRSF2 genotype: SRSF2 wt/wt); 0.95% in the assay on MOLM14 (SRSF2 genotype: SRSF2 P95H/wt); 1.53% with MOLM14 (SRSF2 genotype: SRSF2 wt/wt); 5.67% with OCI-AML2 (SRSF2 genotype: P95H/wt). The cell viability in the assay with OCI-AML2 (SRSF2 genotype: wt/wt) is 3.85%.
Take `CNC(=O)c1ccccc1Nc1nc(Nc2ccc(N3CCOCC3)cc2OC)ncc1Cl`: the cell viability was 113% in the assay with K562; 44.3% with MARIMO (SRSF2 genotype: SRSF2 P95H/wt); 39.6% in the assay on MARIMO (SRSF2 genotype: SRSF2 wt/wt); 9.8% with MOLM14 (SRSF2 genotype: SRSF2 P95H/wt); 6.5% with MOLM14 (SRSF2 genotype: SRSF2 wt/wt); 13.3% in the assay with OCI-AML2 (SRSF2 genotype: P95H/wt). The cell viability with OCI-AML2 (SRSF2 genotype: wt/wt) was determined as 20.4%.
